Screening results from PubChem.
Sampled rows, rich in hits. Any-hit rate of the full collection: about 9.4%.
Rab9 promoter act – activates the Rab9 promoter; Huh7 Rab9 promoter-luciferase reporter, luminescence, 24 h; Potency, µM (doses to about 9.22 µM), for the others: at the highest dose activation, negative = inhibition, most hits filed as activators; 320,000 tested, 2.8% active; further: % of control where 0% means no effect; nearly all actives have a fitted effect of over 60% in size
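Cell-based reporter: Huh7 stable for Rab9 promoter-driven luciferase, plated in reduced-serum medium with 10% FBS at 1500 cells/well, compound-treated 24 h at 37 °C, luminescence read after 10 min reagent.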
ELG1 genotox – inducers of genotoxicity in HEK293T ELG1-luciferase cells; HEK293T ELG1-luciferase reporter, luminescence, 16 h; Potency, µM (titrated, usually from 46 µM), inactives show at the top dose activity change, positive = activation, actives largely listed as activators; 330,000 tested, 1.3% active; further: % of control where 0% means no effect; nearly all actives have a fitted effect of over 60% in size
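After overnight (16 hr) compound treatment at 37 °C, ELG1-luciferase HEK293T cells were lysed with ONE-Glo; luminescence quantified 30 min later at room temperature.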
ELG1 repair inh – inhibitors of ELG1-dependent DNA repair in HEK293T cells | HEK293T ELG1-luciferase reporter, luminescence, 16 h; DNA damage induced by 5-fluorouridine | 330,000 tested, 2.3% active | Potency, µM (doses to about 46.1 µM), inactives show at the highest dose activity change, negative = inhibition, actives largely listed as inhibitors | AID 504467; further: on the % scale 0 is the no-effect control and ±100 the full control effect; nearly all actives have a fitted effect of over 55% in size
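Step one: seed 2,000 cells per well. Step two: pin-transfer compound or DMSO alongside 5-fluorouridine. Step three: incubate 16 hr, 37 °C, 5% CO2. Step four: add ONE-Glo, wait 30 min, read luminescence.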
FLuc counter – inhibits or activates purified firefly luciferase, miR-21 counter-screen; AID 588342; Potency, µM (titrated, usually from 57.5 µM), without a hit: top-dose activity change, negative = inhibition, actives largely listed as inhibitors; purified FLuc, Km substrates, luminescence inhibition; 360,000 tested, 6.9% active;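 further: plate controls were vehicle for no effect and reference inhibitor for full effect; nearly all actives have a fitted effect of over 55% in size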
Target sequence (P08659 whole entry, looked up): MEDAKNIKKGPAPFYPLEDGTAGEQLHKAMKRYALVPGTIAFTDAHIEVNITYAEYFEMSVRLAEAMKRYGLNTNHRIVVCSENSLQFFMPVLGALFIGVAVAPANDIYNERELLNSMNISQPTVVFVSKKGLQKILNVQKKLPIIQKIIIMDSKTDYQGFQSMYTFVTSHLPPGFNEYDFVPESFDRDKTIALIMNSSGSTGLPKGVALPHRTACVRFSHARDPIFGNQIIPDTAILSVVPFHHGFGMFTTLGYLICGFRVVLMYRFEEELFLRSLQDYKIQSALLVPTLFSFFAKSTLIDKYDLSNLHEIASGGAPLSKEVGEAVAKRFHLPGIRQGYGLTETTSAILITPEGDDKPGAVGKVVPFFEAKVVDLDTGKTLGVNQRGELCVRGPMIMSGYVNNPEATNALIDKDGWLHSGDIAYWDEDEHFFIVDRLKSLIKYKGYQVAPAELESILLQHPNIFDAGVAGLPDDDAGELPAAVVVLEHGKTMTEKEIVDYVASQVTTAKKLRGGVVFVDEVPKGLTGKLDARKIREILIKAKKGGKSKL
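Purified P. pyralis luciferase (10nM final) with 10uM D-luciferin and 10uM ATP (Km levels) in 50mM Tris acetate pH 7.5, 10mM Mg acetate, 0.01% Tween-20, 0.05% BSA; qHTS 6-point titration, ~60 µM downward; luminescence read.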
NPC1 prom act – NPC1 promoter activation | Huh7 NPC1 promoter luciferase reporter, 24 h | Potency, µM (series often up to 9.22 µM), for the others: top-dose activation, most hits filed as activators | 320,000 tested, 2.4% active | AID 485313; further: % of control where 0% means no effect; nearly all actives have a fitted effect of over 60% in size
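Readout is luciferase luminescence, reflecting NPC1 promoter activation in stably transfected Huh7 cells after 24 h compound exposure at 37 °C in reduced-serum medium with 10% FBS.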
SMN2 splice up – increases expression of the SMN2 splice variant; Potency, µM (series often up to 46.1 µM), for inactives: top-dose activity change, positive = activation, hits mostly activators; HEK293 SMN2-luciferase splicing reporter, luminescence, 30-36 h; 210,000 tested, 2.8% active; further: % of control where 0% means no effect; nearly all actives have a fitted effect of over 55% in size
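HEK293 cells carry an SMN2 minigene-luciferase reporter in which exon 7 inclusion puts luciferase in frame. Cells were seeded at 2000 cells/well, attached for 10-12 hours, then exposed to compounds for 30-36 hours at 37C before ONE-Glo luminescence.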
Starred values were filed as active, the others as inactive; ? = inconclusive; · = no result given; [ ] = another dose, or the depositor's remark. The call rests on the fitted dose curve; in most records, active means well fitted curve in the direction sought with a large enough effect; inconclusive means small, poorly fitted or top-dose-only effect, or another doubt; inactive means no such curve, though single readings can be large; an effect the other way counts as inactive or inconclusive. Potency means the concentration at half of the fitted maximal effect.

SMILES | Rab9 promoter act | ELG1 genotox | ELG1 repair inh | FLuc counter | NPC1 prom act | SMN2 splice up
CCOC(=O)C(=O)N/N=C/c1ccc(F)cc1 | -3% | -8% | -9% | 13µM* | 3% | ·
COc1ccc(-[n+]2c(C)cc(/C=C3\Sc4ccccc4N3C)cc2C)cc1 | -48% | -16% | 18µM* | 19µM* | -41% | -63%
CC(C)Cc1nnc(NC(=O)CCC(=O)N2CCN(c3ccccc3)CC2)s1 | 0% | -2% | -5% | 1% | -2% | ·
Cc1cc(=O)n(CC(=O)N2CCCc3ccccc32)c2c1c(C)nn2-c1cccc(F)c1 | · | · | · | -1% | · | ·
O=C(CS(=O)(=O)Cc1ccccc1)Nc1nc2c(s1)CCCC2 | 5% | 10% | 1% | 1% | 1% | 6%
COc1ccc(/C(N)=N/OC(=O)/C=C/c2ccccc2)cc1 | 18% | 5% | ? | 15µM* | -3% | 24%
C[C@H](Br)C(=O)c1ccc2cc(Br)c3ccccc3c2c1 | · | · | · | · | · | -16%[9.22 µM]
O=C(Nc1cc2c(cc1Br)OCCO2)c1ccco1 | 30% | ? | ? | 24µM* | 23% | 13µM*
CCOCCCn1c(SCC(=O)Nc2ccccc2CC)nc2ccccc2c1=O | · | · | · | -7% | · | ·
COc1ccc(C)cc1NC(=O)c1cc(S(=O)(=O)N2CCCCC2)ccc1N1CCOCC1 | 12% | 0% | 15µM* | · | -2% | ·
Cc1cc(C)cc(OCC(=O)NCC2(N(C)C)CCCCC2)c1 | · | · | · | -6% | · | ·
Cc1cc(C)c(NC(=O)CSc2nc(=O)n(Cc3ccncc3)c3c2CCC3)c(C)c1 | · | · | · | -5% | · | ·
Cc1ccc(CN2C(=O)N(c3ccc(F)cc3)C(=O)C2CC(=O)Nc2ccc(Cl)cc2)cc1 (stereo not given) | · | · | · | -1% | · | -8%
C=CCC[C@H](Cc1ccc(F)cc1)C(=O)OC[C@@H](Cc1c[nH]c2ccccc12)NC(=O)[C@@H](CC=C)CC(=O)N(CCO)Cc1ccccc1 | · | -7% | 26µM* | · | · | ·
COc1ccc(OCc2cc(C(=O)N(C)C3CCOC3)no2)c(Cl)c1 (stereo not given) | 9% | 12% | ? | ? | 2% | ·
Cc1ccc(C2C=C(c3ccc(F)cc3)Nc3nc(CCCO)nn32)cc1 (stereo not given) | · | · | · | 4% | · | -29%
CCc1ccc(OC(C)c2nc(-c3ccc(-n4cccc4)cc3)no2)cc1 (stereo not given) | · | · | · | -6% | · | -5%
COC(=O)C1(C(=O)OC)C[C@@H]2CON=C2[C@H]1c1ccccc1 | · | · | · | · | · | 3%
CCOCC(=O)Nc1cc(C(=O)NCCc2ccccc2)ccc1Cl | 2µM* | ? | ? | -15% | 1µM* | ·
O=C(c1ccc(Cl)c([N+](=O)[O-])c1)N1CCN(c2ccccn2)CC1 | -4% | -1% | -19% | 3% | -6% | -26%
Cc1ccc(S(=O)(=O)N2CCC(C(=O)O)(c3ccccc3)CC2)cc1 | · | · | · | · | · | 11%[9.22 µM]
Cc1c2ccccc2nc2c(F)c(N(C)C)c(F)c(F)c12 | ? | ? | ? | 9.5µM* | 21% | ?
COc1ccccc1NC(=O)c1cc2ccccc2o/c1=N\O | 4µM* | 16% | ? | ? | 29% | -8%
Cc1c(C(=O)N(Cc2ccccc2F)C2CCS(=O)(=O)C2)oc2ccccc12 (stereo not given) | · | · | · | 1% | · | -11%
Cc1[nH]c2ccccc2c1C(=O)COC(=O)C1CCC(=O)N1 (stereo not given) | 1% | 0% | -6% | 4% | 2% | 8%
SMILES | Rab9 promoter act | ELG1 genotox | ELG1 repair inh | FLuc counter | NPC1 prom act | SMN2 splice up
CCOC(=O)C1CCCN(C(=O)c2cc(-c3ccc(C)cc3)on2)C1 (stereo not given) | 0.89µM* | ? | ? | 12µM* | ? | ?
Cc1ccc(C)c(-n2nnnc2Sc2nnnn2-c2ccccc2)c1 | -7% | -27% | 21µM* | 1% | -6% | 24%
Cc1onc(NC(=O)c2ccc(Cl)cc2Cl)c1Br | 3.2µM* | ? | ? | ? | ? | ·
CCN(CC)S(=O)(=O)c1cc(NC(=O)Cc2ccsc2)ccc1C | 7% | -17% | -27% | -9% | -1% | ·
Fc1ccc(-c2csc(N3CCSCC3)n2)cc1 | 21% | 0% | 29% | 17µM* | 6% | -11%
Cn1nc(C(=O)Nc2ccc(Br)cc2)cc1C(=O)Nc1ccc(Br)cc1 | 8% | 2% | -2% | 1% | 0% | ·
CSc1ccccc1NC(=O)C1=CC(c2ccc3c(c2)OCO3)=NS(=O)(=O)N1C | · | · | · | -1% | · | ·
O=C(N/N=C/c1ccc(Br)cc1)c1cc[n+]([O-])cc1 | -2% | 1% | 11% | ? | 2% | ·
COC(=O)Cc1c(C)c2ccc(OC(=O)c3ccco3)cc2oc1=O | 1% | 4% | 5% | 17µM* | 0% | -4%
Cc1ccc(NC(=S)c2ccc(N(C)C)cc2)cc1 | 1.3µM* | 3.7µM* | ? | 1.7µM* | 0.89µM* | 4.5µM*
O=C(Cc1csc(N2CCOCC2)n1)N/N=C/c1ccc(O)c(O)c1O | 2% | -24% | 13µM* | ? | -3% | 10%
CCc1ccc(CNC(=O)Cc2ccc(NC(=O)C3=C(C)OCCS3)cc2)cc1 | 10% | ? | ? | 2.4µM* | ? | ·
COc1ccccc1NC(=O)c1oc2ccccc2c1NC(=O)Cc1cccs1 | · | · | · | -19% | · | -8%
COc1cccc2oc3ccc(C#Cc4ccccn4)cc3c(=O)c12 | 1.8µM* | ? | ? | 1.1µM* | 0.79µM* | ·
CC(C)NC(=O)c1ccc(Cn2c(=O)c3cccn3c3cccnc32)cc1 | · | · | · | 3% | · | ·
COc1cccc(/C=C2/C(=O)NN(c3ccc(F)cc3)C2=O)c1 | 4% | 6% | 1% | 21µM* | 0% | ·
COc1ccc(Br)cc1/C=C/C(=O)c1ccc(NC(C)=O)cc1 | -6% | -15% | 15µM* | 3% | -2% | -105%
COc1cccc(-c2ccc3ncnc(NCc4cccnc4)c3c2)c1 | 2% | -6% | 5.2µM* | -3% | 2% | ·
Nc1cccc2c1C(=O)N(C(=O)/C=C/c1ccc(F)cc1)C2=O | -11% | 12% | ? | 11µM* | -5% | -3%
Cc1cc(C(=O)CSc2n[nH]c(N)n2)c(C)n1-c1ccc2c(c1)OCO2 | 2% | 2% | 13% | ? | 8% | -1%[1.84 µM]
CCCCOc1ccc(C(=O)Nc2ccc3c(c2)CCCN3S(=O)(=O)c2ccc(C)cc2)cc1 | · | · | · | -7% | · | ·
CN(c1ccccc1)S(=O)(=O)c1cc(C(=O)N2CCN(c3ccccn3)CC2)ccc1Cl | -3% | -17% | 15µM* | 8% | -2% | -55%
Cc1ccc(CONC(=O)c2cccc(C)c2)cc1 | ? | -1% | ? | ? | 16% | ·
O=[N+]([O-])c1ccc(COn2nnc3ccccc32)cc1 | 30% | 11% | ? | -3% | 12% | -7%
